# Bioassay records: PubChem, Broad Institute
# Only some compounds are listed: those with a hit (about 1.4% of all), similar ones and a draw of the others.
# AF4-AF9 inh – inhibitors of human MLL-AF4/AF9 interaction; AlphaScreen, biotin-AF4 peptide binding to FLAG-AF9; inhibition, % at 10 µM; 350,000 compounds, 0.47% hits; AID 651704;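 active means every replicate reaching a set inhibition limit, whatever the replicate mean, cut at about 25% in these data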;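 further: 0% = plate neutral control median and 100% = total signal loss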
# PGC1a acetyl inh – PGC1a acetylation modulation, inhibitor mode. AID 651687. 350,000 compounds, 0.17% hits. inhibition, % at 15.6 µM. U2OS PGC1a acetylation, AlphaScreen anti-acetyl-lysine; with virally co-expressed GCN5 acetyltransferase;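 active means every replicate shows inhibition of at least 40%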;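 further: 0% = neutral control wells and 100% = positive control wells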
# RAD52 inh – RAD52 (human) annealing inhibition | recombinant RAD52 DNA annealing, FRET fluorescence | inhibition, % at 18.7 µM | 360,000 compounds, 0.46% hits | AID 651710;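 active means every replicate showing at least 50% inhibition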
# ERAP1 inh – blocks human ERAP1 aminopeptidase activity; recombinant ERAP1, Leu-AMC fluorescence, 60 min; Q9NZ08; 340,000 compounds, 0.15% hits; inhibition, % at 10.7 µM; AID 652197;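 active means mean replicate inhibition of at least 30%, or all replicates individually reaching that 30% level; inactive means mean below 30% and not every replicate reaching it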;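 further: 0% = neutral control wells and 100% = L-leucinethiol positive control wells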
# RAD54 inh – blocks human RAD54 Holliday junction branch migration; FAM/BHQ fluorescence; inhibition, % at 10.4 µM; 360,000 compounds, 0.14% hits;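 active means mean normalized replicate activity at least 40 and at least half of replicates scoring 40 or more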;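 further: 0% = median of neutral control wells and 100% = median of positive control wells; inhibitors cause a drop in the FAM fluorescence signal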
# Target sequence (Q92698 whole entry, looked up): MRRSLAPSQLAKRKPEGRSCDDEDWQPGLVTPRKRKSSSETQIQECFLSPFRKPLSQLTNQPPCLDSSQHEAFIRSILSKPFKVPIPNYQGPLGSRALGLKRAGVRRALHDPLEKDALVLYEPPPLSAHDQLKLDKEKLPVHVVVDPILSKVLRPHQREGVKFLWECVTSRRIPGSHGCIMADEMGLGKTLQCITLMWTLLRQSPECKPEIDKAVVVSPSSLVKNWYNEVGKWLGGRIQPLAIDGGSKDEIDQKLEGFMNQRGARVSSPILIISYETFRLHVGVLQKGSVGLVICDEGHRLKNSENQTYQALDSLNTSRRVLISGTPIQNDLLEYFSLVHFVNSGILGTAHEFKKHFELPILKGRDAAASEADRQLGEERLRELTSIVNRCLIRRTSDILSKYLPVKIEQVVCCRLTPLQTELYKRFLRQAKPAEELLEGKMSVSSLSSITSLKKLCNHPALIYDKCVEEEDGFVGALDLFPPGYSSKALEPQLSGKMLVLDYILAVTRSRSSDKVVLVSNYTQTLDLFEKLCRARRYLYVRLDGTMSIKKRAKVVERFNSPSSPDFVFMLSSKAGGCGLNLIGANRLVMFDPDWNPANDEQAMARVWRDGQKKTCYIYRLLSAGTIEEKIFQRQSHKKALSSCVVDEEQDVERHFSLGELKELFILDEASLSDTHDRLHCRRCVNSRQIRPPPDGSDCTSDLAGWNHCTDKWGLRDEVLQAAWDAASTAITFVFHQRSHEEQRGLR
# INS-1E GSIS act – primary screen for activators of insulin secretion dependent on glucose, INS-1E cells, GLuc reporter luminescence | INS-1E GLuc reporter insulin secretion, 2-3 h | activation, % at 16.6 µM | 370,000 compounds, 0.61% hits | AID 743287;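 active means lowest replicate activation of at least 40%, so every replicate reaches that level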;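 further: 0% = median of neutral control wells and 100% = median of IBMX positive control wells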
# Active calls of the source: *; i = inactive; ? = inconclusive; / = no result given; ! = not confirmed by another sample.
SMILES,AF4-AF9 inh,PGC1a acetyl inh,RAD52 inh,ERAP1 inh,RAD54 inh,INS-1E GSIS act
COc1ccc(C)cc1NCc1cc(=O)oc2cc(-c3ccccc3)c(O)cc12,/,/,/,/,/,107.3*
NC(=O)c1ccc2c(=O)n3c(-c4cc(Cl)c(N)c(Cl)c4)csc3nc2c1,-4.9,1.7,9.1,-0.2,-5.2,/
CC1CCCN(C(=O)COc2ccc3c(c2)OCO3)C1 (stereo not drawn),-0.9,-2.2,7.1,-0.9,-7.7,11.0
O=C(O)CSc1ncnc2nc[nH]c12,/,5.6,/,/,-9.2,/
Cc1cccc(CN2C(=O)CSc3ccc(C(=O)NC4CC4)cc32)c1,-3.9,-3.4,-14.1,-0.1,-1.5,190.5*
C/C=C/c1cnc2c(c1)C(=O)N([C@H](C)CO)C[C@H](C)[C@H](CN(C)C(=O)C1CCC1)O2,/,-5.1,/,/,/,14.7
O=S(=O)(c1ccc(F)cc1)N1CCCCN2[C@H](CO)[C@@H](c3ccc(-c4ccccc4F)cc3)[C@H]2C1,1.8,-2.3,56.5*,0.0,0.4,/
C[C@H](CO)N1C[C@H](C)[C@@H](CN(C)Cc2ccc3c(c2)OCO3)Oc2ncc(/C=C/c3ccccc3)cc2C1=O,26.2*,-40.7,15.9,0.3,12.9,-29.9
CN1CCN(c2ccc(NC(=O)c3ccc(Oc4ccccc4)cc3)cc2)CC1,14.4,/,12.8,4.7,-7.9,50.3*
CC(=O)N1CC2(C1)[C@H](c1ccccc1)[C@H](CO)N2S(=O)(=O)c1ccccc1,-1.6,0.5,11.9,5.2,/,8.3
O=C(Nc1ccc([N+](=O)[O-])cc1)c1ccccc1F,-3.4,/,-3.6,8.9,-2.3,-5.1
COCCOc1ccc(C(F)(F)F)cc1NC(=O)c1ccc(C(F)(F)F)cc1,3.7,-9.0,-5.2,-1.2,2.9,-31.2
Cc1ccccc1Cc1c(C)nc2c(C(=O)NCc3ccco3)cnn2c1C,-4.0,9.2,-22.6,5.9,3.4,45.6*
COc1cccc(CN2CC3(CCN(Cc4ccccn4)CC3)c3c([nH]c4cc(OC)ccc34)[C@@H]2CO)c1,5.7,-20.7,-49.7,-2.8,/,-15.2
CCCC/C=C/[C@H](c1ccccc1)[C@H](CO)Cc1cccnc1,/,-14.9,1.0,-1.3,-9.4,104.4*
Cc1nn(C)cc1NC(=O)C[C@@H]1CC[C@H]2[C@H](COc3ccc(NC(=O)C4CCC4)cc3C(=O)N2C)O1,/,-2.3,/,/,/,2.3
O=C(O)c1ccccc1N/N=C/c1cc(Br)cc(Br)c1O,30.1*,9.9,-17.7,2.3,-7.0,-8.3
Cc1ccc(NC(=O)CN(C)S(=O)(=O)c2cccc3cccnc23)cc1,-3.3,-3.5,-9.0,/,4.7,7.7
CC(=O)Nc1cc(-c2ccc(C(=O)N3CCOCC3)cc2)cn2c(-c3ccc(F)c(Cl)c3)cnc12,1.3,-10.9,-13.0,3.0,-0.8,-0.9
CCCN1[C@@H]2c3ccc(-c4ccc(F)cc4)c(=O)n3C[C@H]1[C@H](CO)[C@H]2C(=O)NCC,-1.4,5.5,-1.9,-4.6,/,8.1
CCOc1ccc2ccc(OCC)c(/C=N/n3cnnc3)c2c1,-4.5,/,2.4,-0.4,9.5,40.2*
CC(=O)N1CCN(c2ccc(NCc3ccc(C)s3)cc2)CC1,27.4*,/,5.3,-0.1,3.8,/
CN(c1cc2c(c3c1ccn3C)C1CCC2O1)C1CCCCC1 (stereo not drawn),32.2*,7.0,32.8,/,3.6,5.9
O=C(N/N=C/c1sc(N2CCOCC2)nc1-c1ccccc1)c1ccccc1Cl,-2.7,-7.6,-17.5,-3.4,-0.1,8.5
C[C@H]1CN([C@@H](C)CO)C(=O)c2c(c3ccccc3n2C)-c2ccccc2CO[C@@H]1CN(C)Cc1ccc(-c2ccccc2)cc1,-1.5,/,-1.9,1.4,/,-13.8
SMILES,AF4-AF9 inh,PGC1a acetyl inh,RAD52 inh,ERAP1 inh,RAD54 inh,INS-1E GSIS act
COc1cc2sc3ccc(C#Cc4ccc(N)cc4)cc3c(=O)c2cc1OC,/,/,/,/,3.6,58.2*
CC(C)N1CCc2c(sc(NC(=O)c3ccc4ccccc4c3)c2C(N)=O)C1,-2.6,/,i,1.0,-9.4,-4.9
CC(C)NC(=O)Nc1ccc2c(c1)C(=O)N([C@@H](C)CO)C[C@H](C)[C@H](CN(C)S(C)(=O)=O)O2,-12.0,1.6,0.8,-0.4,-0.4,13.6
COc1ccc(-c2nc(C#N)c(N3CCCCCC3)o2)cc1OC,27.3*,/,8.5,-6.5,/,-3.5
N=c1c(C(=O)NCC2CCCO2)cc2c(=O)n3ccccc3nc2n1C1CCCCC1 (stereo not drawn),-2.7,5.0,-194.3,120.8*,9.7,5.9
CCc1ccc(/C=N/NC(=S)NCCc2ccccc2)cc1,/,11.2,/,/,-3.6,40.6*
Cc1cc(=O)oc2c(CN3CCN(C)CC3)c(O)c(Cl)cc12,/,/,-16.6,86.5*,3.0,-1.8
COc1cccc(C(=O)Nc2ccc3c(c2)C(=O)N(C)C[C@H](OC)[C@@H](C)CN(C)[C@H](C)CO3)c1,-2.2,-4.9,3.9,-1.3,-0.8,-3.2
COc1ccc(CCN(C)C(=O)CSc2ncnc3sccc23)cc1OC,0.3,-34.2,-39.0,-0.4,/,77.9*
C[C@@H]1CN([C@H](C)CO)C(=O)c2cccc(NC(=O)Nc3ccc(F)cc3)c2O[C@@H]1CN(C)Cc1ccc(C(=O)Nc2ccccc2N)cc1,-8.8,-11.7,-12.1,-0.6,/,6.8
O=C(c1ccc(F)cc1)N1C[C@@H]2N[C@H](C1)C2c1ccc(/C=C/c2ccccc2)cc1 (stereo partly drawn),?,-13.6,65.1*,1.7,/,119.2*!
N#Cc1cccc(-c2ccc(C3[C@@H]4CN(C(=O)Cc5ccccc5)C[C@H]3N4)cc2)c1 (stereo partly drawn),0.8,-7.0,20.5,0.1,/,12.6
CN1/C(=C/c2cccc[n+]2CCO)Sc2ccccc21,4.2,/,4.9,12.7,-1.6,9.7
CN(C)CC(=O)N1CCCCN2[C@H](C1)[C@@H](c1ccc(/C=C/c3ccccc3)cc1)[C@@H]2CO,1.2,-22.5,58.1*,1.0,25.3,29.8
COc1ccc(C(C)NCCC(c2ccc(OC(C)C)cc2)c2ccccc2OC)cc1 (stereo not drawn),13.3,/,-16.8,0.9,/,134.3*
CCCN1/C(=C2/SC(=S)N(CC)C2=O)C=Cc2ccccc21,/,-4.6,/,/,-3.7,/
O=C(c1ccc2c(c1)OCO2)N1CC2(C1)[C@H](c1ccccc1)[C@@H](CO)N2C(=O)C1CCC1,1.5,-1.1,-15.4,1.3,/,13.2
CCCNC(=O)c1cc2c(c(-c3cccc(-c4cccc(F)c4)c3)n1)[C@H](CCO)N([S@@](=O)C(C)(C)C)C2,2.5,-4.3,2.7,2.6,-0.7,/
CCCCn1c(SCC(=O)NCc2ccc3c(c2)OCO3)nnc1C(CC)N(C)C (stereo not drawn),-0.5,43.7*,-4.2,-4.2,10.7,-1.1
CCCC(=O)N1CC2(CN(C(=O)CC3CC3)C2)c2c(n(C)c3cc(OC)ccc23)[C@H]1CO,-2.4,/,3.3,1.8,/,5.7
COc1ccc(CC(=O)N/N=C(\C)c2cccnc2)cc1,1.5,/,-12.6,2.4,0.4,31.7
